According to PubChem BioAssay AID1662 (Broad Institute, 2009):
“And” between values parts separate entries of the source, which are not always exact repeats. Equal entries are not always repeated. Out of some 300,000 compounds screened, about 4,000 (1.3%) were called active. Shown is part of a subset that was picked to be rich in actives. A number with no mark means an inactive call.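 How the source made its calls: active means mean replicate score, as percent of positive control median, at least 50; inconclusive means mean below 50 but one replicate at or above 50; inactive means mean and every replicate below 50.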

Assay: kanamycin survival loss of SKKanGAS strain – BacTiter-Glo luminescence, streptokinase expression inhibitor project, primary screen (AID 1662);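 further: strain carries kanamycin resistance gene driven by streptokinase promoter and grows in 40 µg/ml kanamycin; loss of luminescence reflects streptokinase promoter inhibition or plain growth inhibition; 0% = median of DMSO wells and 100% = positive control at its reference dose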
Conditions: S. pyogenes SKKanGAS, kanamycin growth, 6 h, at 7.5 µM, hits give high values

With CCOc1ccc(C(=O)NC(=S)Nc2ccc(N3CCOCC3)c(Cl)c2)cc1[N+](=O)[O-] the inhibition was 84% (active).
For COc1cc(NS(=O)(=O)c2ccc3ccccc3c2)c2ncccc2c1, the inhibition was 85% (active).
In the case of Cn1ccc(=Nc2ccc(NC(=O)c3ccc(N=c4ccn(C)c5ccc([N+](=O)[O-])cc45)cc3)cc2)cc1, the inhibition is reported as 75.8% (active).
With NC(N)=N/N=C/c1ccc(OCc2ccc(Cl)cc2Cl)cc1 the inhibition was 50.8% (active).
In the case of N#Cc1c(-c2ccccc2)nc(SCc2cccc(C(F)(F)F)c2)[nH]c1=O, the inhibition is reported as 67.4% (active).
For CN1CCN(C2Cc3ccc(Cl)cc3Sc3ccc(F)cc32)CC1 (centres undefined), the inhibition was 68.7% (active).
For CCc1ccc2c(c1)C1(NN=C(c3ccccc3)S1)C(=O)N2 (centres undefined), the inhibition was 96.7% (active).
With Cc1noc(C)c1CSCC(=O)Nc1nc2ccc(Oc3ccccc3)cc2s1 the inhibition was 51.3% (active).
With O=C(/C=C/c1ccc([N+](=O)[O-])o1)NNC(=O)c1ccc(F)cc1 the inhibition was 52.7% (active).
With COc1ccc(C(=O)/C=C/c2ccc(-c3ccccc3)cc2)cc1CSCC(=O)O the inhibition was 51.6% (active).
With O=C1Cc2ccccc2Sc2ccc(Cl)cc21 the inhibition was 75% (active).
In the case of O=c1c2cc(Br)ccc2nc(-c2cccc(Cl)c2)n1O, the inhibition is reported as 78.4% (active).
In the case of COc1cccc(/C=N/Nc2ncc(C(F)(F)F)cc2Cl)c1O, the inhibition is reported as 95.9% (active).
For O=C(N/N=C/c1cc([N+](=O)[O-])ccc1O)/C(=C\c1cccs1)NC(=O)c1ccccc1, the inhibition was 83.5% (active).
For Cc1ccc(C)c(N2CCN(C(=O)CCCCCn3c(=S)[nH]c4ccc(N5CCOCC5)cc4c3=O)CC2)c1, the inhibition was 50.8% (active).
In the case of CCCC(=O)Nc1nc2ccc(NC(=O)c3c(F)c(F)c(OC)c(F)c3F)cc2s1, the inhibition is reported as 71.5% (active).
With COc1ccc2nc(Nc3nc4ccc(NC(C)=O)cc4s3)sc2c1 the inhibition was 54.9% (active).
In the case of CCOc1ccc2nc(Nc3nc4ccc(NC(C)=O)cc4s3)sc2c1, the inhibition is reported as 62.6% (active).
In the case of CCOc1ccc2nc(NC(=O)c3cc([N+](=O)[O-])ccc3N3CCOCC3)sc2c1, the inhibition is reported as 50.1% (active).
In the case of CCc1nn(CCCN2CCN(c3cccc(Cl)c3)CC2)c(=O)n1CCOc1ccccc1, the inhibition is reported as -2.67% and -3.29%.

First: COc1cccc(OC)c1C(=O)NC(=S)Nc1ccc(N2CCOCC2)c(Cl)c1
Second: COc1ccc(S(=O)(=O)N2CCCCC2)cc1NC(=O)c1cc([N+](=O)[O-])ccc1N1CCOCC1
The inhibition of the first is lower: 4.82% for the first, 12.2% for the second.

First: CCOc1ccc(C(=O)NC(=S)Nc2ccc(NC(=O)C(C)C)cc2)cc1[N+](=O)[O-]
Second: Cc1cc([N+](=O)[O-])ccc1NC(=O)c1ccc(NC(=O)C(C)C)cc1
The inhibition of the first is higher: 19.7% for the first, 10.6% for the second.

Compared with CCN(CC)C(=O)CS(=O)CC(=O)Nc1cc(OCCOC)c(Cl)cc1Cl (centres undefined), CN(CC(=O)Nc1c(Cl)cccc1Cl)C(=O)CNC(=O)C1CCCCC1 is lower in inhibition: 0.17% for the first, -1.53% for the second.

Going from Cc1ccc(NS(=O)(=O)c2ccc(C)c(NC(=O)COc3ccc4ccccc4c3)c2)c(C)c1 to COc1ccc(/C=C/C(=O)c2ccc(NS(=O)(=O)c3ccc(C)cc3)cc2)cc1O, the inhibition rises from 29.6% to 31.2%.

Compared with COc1ccc(NC(=O)Nc2cccc3cccnc23)cc1, CCOc1ccc(NC(=O)NNC(=O)c2ccc(Cl)cc2Cl)cc1 is higher in inhibition: -7.39% for the first, -4.81% for the second.

First: C/C(=N\NC(=O)c1cccc([N+](=O)[O-])c1)c1cccnc1
Second: O=C(Nc1ccc(C(=O)N2CCCCC2)cc1)c1cccc([N+](=O)[O-])c1
The inhibition of the first is lower: -2.34% for the first, 6.65% for the second.

Going from O=C(CCN1C(=O)[C@@H]2Cc3ccccc3CN2C1=O)NCc1ccccc1 to O=C(CCNC(=O)c1ccc(Br)cc1)NCCCc1ccccc1, the inhibition falls from -1.78% to -14.7%.

Compared with COC(=O)C1(C)NC(c2ccc(C)cc2)C2C(=O)N(c3ccc(F)cc3)C(=O)C21 (centres undefined), CSc1ccc(CN(C)CC(=O)NCc2ccc(F)cc2)cc1 is lower in inhibition: 0.707% for the first, -18.5% for the second.

Compared with OC(CNCCc1ccc(Cl)cc1Cl)COc1ccccc1 (centres undefined), S=C1Nc2cc(Cl)ccc2Sc2ccccc21 is lower in inhibition: 8.35% for the first, 3.58% for the second.

Going from CCN(CCn1cccn1)C(=O)CC1C(=O)NCCN1Cc1cccc(OC)c1OC (centres undefined) to CCCOc1ccc(C2NC(=O)NC(c3ccccc3)=C2C(C)=O)cc1OCC (centres undefined), the inhibition falls from -6.29% to -8.73%.

First: C/C(=N\NC(=O)OC(C)(C)C)c1ccc[nH]1
Second: C/C(=N\NC(=O)c1ccoc1C)c1ccccc1O
The inhibition of the first is lower: -6.42% for the first, 4.94% for the second.

First: N#Cc1c(-c2ccccc2)nc(SCc2ccc([N+](=O)[O-])cc2)[nH]c1=O
Second: Cc1ccc(CSc2nc(-c3ccccc3)c(C#N)c(=O)[nH]2)cc1
The inhibition of the first is lower: 15.1% for the first, 43.6% for the second.

Compared with Cc1ccc(CS(=O)(=O)c2ncc(Cl)c(C(=O)Nc3nnc(C)s3)n2)cc1, Cc1ccc(-n2ncc3c2CC(C)(C)CC3NC(=O)Cc2c(C)noc2C)cc1 (centres undefined) is lower in inhibition: 2.36% for the first, -4.1% for the second.

Compared with COc1cccc(NC(=O)C2C(c3ccccc3)C2(Cl)Cl)c1 (centres undefined), COc1cccc(/C(C)=N/Nc2ncc(Cl)cc2Cl)c1 is lower in inhibition: 31.8% for the first, -4.25% for the second.

Going from CCc1ccc(Oc2nc([N+](=O)[O-])nn2C)cc1 to COC(=O)Cc1ccc(Oc2ncc(C(F)(F)F)cc2Cl)cc1, the inhibition falls from 2.57% to -5.08%.

Compared with Cc1cc(C(=O)N2CCC(C(=O)O)CC2)c(C(F)(F)F)o1, CC(=O)Oc1ccc(-c2cccc(C(=O)N3CCCCC3)c2)cc1 is lower in inhibition: -3.49% for the first, -5.29% for the second.

First: Cc1noc(C)c1CSCC(=O)Nc1ccc(Br)cc1Cl
Second: CCc1noc(C)c1C(=O)Nc1nc2ccc(OC)cc2s1
The inhibition of the first is higher: 32.2% for the first, -6.51% for the second.

First: COc1ccc(C(=O)Nc2ccc(C3(C#N)CCCC3)cc2)cc1OC
Second: COC(=O)c1ccc(COc2ccc(/C=C/C(=O)c3ccc(OC)c(CSCC(=O)O)c3)cc2OC)cc1
The inhibition of the first is higher: 0.181% for the first, -12.5% for the second.

Compared with C/[N+]([O-])=C\c1ccc([N+](=O)[O-])o1, O=[N+]([O-])c1ccc(O)c(/C=N/Nc2ccccc2[N+](=O)[O-])c1 is higher in inhibition: 1.43% for the first, 17.8% for the second.

Compared with Cc1ccc(/C=C/C(=O)Nc2ccc([N+](=O)[O-])c(NC(=O)/C=C/c3ccc(C)o3)c2)o1, CCC(=O)c1ccc(OCC(=O)Nc2ccc3nc(C)sc3c2)cc1 is lower in inhibition: 6.98% for the first, -10.4% for the second.

Going from CCN1CCN(C(=O)N(Cc2ccc(Cl)cc2)S(=O)(=O)c2ccc(C)cc2)CC1 to Cc1cccc(-c2nc3ccccc3c(=O)n2NC(=O)Cc2ccc(Cl)cc2)c1, the inhibition falls from -0.707% to -2.71%.

Compared with Cc1occc(=O)c1OCc1c(Cl)cccc1Cl, O=C1CCCc2c1nc(-c1cccc(Cl)c1)n2O is lower in inhibition: 1.59% for the first, -3.24% for the second.

Going from CCN(CC)c1ccc(S(=O)(=O)N2CCCCC2)cc1NC(=O)C1=COCCO1 to O=C(NC1CCCCC1)c1cc([N+](=O)[O-])ccc1N1CCOCC1, the inhibition rises from -12% to 3.56%.

First: O=C1CC2(CCCC2)Oc2ccc(Cl)cc21
Second: COc1ccc2nc(NC(=O)NC3CCCCC3)sc2c1
The inhibition of the first is higher: 9.19% for the first, -5.74% for the second.

Going from CN(CCc1ccccn1)S(=O)(=O)c1ccc2c3c(cccc13)C(=O)N2 to O=C(Nc1ccccc1F)c1ccccc1-c1ccc(C(F)(F)F)cc1, the inhibition falls from -0.86% to -10.9%.

Compared with O=C(NCc1ccncc1)C1CCCN(S(=O)(=O)c2ccc(Br)cc2)C1 (centres undefined), COc1ccc(S(=O)(=O)N2CCOC23CCN(S(=O)(=O)c2ccc([N+](=O)[O-])cc2)CC3)cc1 is lower in inhibition: 3.53% for the first, 2.41% for the second.

Going from Cc1cccc([C@@H]2[C@@H]3C(=O)N(Cc4ccccc4)C(=O)[C@@H]3[C@]3(Cc4ccc(Cl)cc4)C(=O)N(c4cccc(Cl)c4)C(=O)N23)c1 to Cc1ccc(C)c(N2CCN(C(=O)CCCCn3c(=O)[nH]c4ccccc4c3=O)CC2)c1, the inhibition rises from -2.38% to 10.5%.

Going from CC(OC(=O)CNC(=O)c1ccc(Cl)c([N+](=O)[O-])c1)C(=O)NCc1ccco1 (centres undefined) to CCCC(=O)Nc1nc2ccc(NC(=O)c3cccnc3)cc2s1, the inhibition falls from -7.18% to -13.3%.

First: Cc1cc(N)n2nc(-c3ccc(C(C)(C)C)cc3)cc2n1
Second: CSc1nc2ccc(NC(=O)c3c(F)cccc3F)cc2s1
The inhibition of the first is higher: 38.2% for the first, -1.79% for the second.

Going from O=C(N/N=C/c1ccc(O)cc1)/C(=C/c1ccc([N+](=O)[O-])cc1)NC(=O)c1ccccc1 to O=C(c1cc2c(s1)CCC2)N1CCN(c2ccccc2)CC1, the inhibition rises from -0.983% to 3.4%.

First: O=C(CCCCCn1c(=S)[nH]c2cc3c(cc2c1=O)OCO3)N1CCN(c2ccc(F)cc2)CC1
Second: CCOc1ccc2nc(NC(=O)CSc3nc4c(c(=O)n(C)c(=O)n4C)n3CC)sc2c1
The inhibition of the first is lower: 4.31% for the first, 4.34% for the second.

Compared with COc1ccc2nc(NC(=O)c3ccc(Br)s3)sc2c1, COc1cc(NS(=O)(=O)c2ccc(N/C=C(\C=O)c3nc4cc(Cl)ccc4o3)cc2)nc(OC)n1 is lower in inhibition: 38.2% for the first, 22% for the second.

Going from CCCCSc1nc2c(c(=O)n1CC)SC(C)C2 (centres undefined) to CCCCCCCCc1c(O)nc(-n2[nH]c(C)c(CCO)c2=O)[nH]c1=O, the inhibition rises from -4.67% to 9.64%.

First: COCC1CCN(C(=O)C2CCC(=O)N(CC3CCCCC3)C2)CC1 (centres undefined)
Second: CCNc1nc(NC(C)C)nc(N2CC(=O)N(CC(=O)OCC)C2=N)n1
The inhibition of the first is lower: -1.21% for the first, 0.266% for the second.

CC(C)(C)n1nnc(CCc2nnn(C(C)(C)C)n2)n1 showed an inhibition of -4.02%.
